Screen size: about 330,000 compounds; about 1,100 (0.33%) were called active. The full list was thinned out, with actives kept by preference. Unmarked numbers belong to inactive results. Rule as the data show it: active = inhibition above about 35%; inactive = the rest.
Assay: inhibitors of PMA/ionomycin-induced NF-kB reporter, 697 cells, primary screen, B-cell NF-kB inhibitor project, cell-based, luminescence, uHTS (AID 435022)
Settings: 697 B-cell NF-kB luciferase reporter, 16 h, at 4 µM, active compounds read high

| SMILES | inhibition |
| --- | --- |
| CCOc1ccc(C2SCC(=O)Nc3c2c(C)nn3C2CCOC(C)(C)C2)cc1 (stereo not given) | 24.3% |
| CCCCCCCCCCCCn1ccc(=N)cc1 | 90.6% (active) |
| COC(=O)COc1cc(C)cc2oc(=O)c3c(c12)CCCC3 | 13.3% |
| COc1cc(-n2c(=S)[nH]c3ccc(C)cc3c2=O)c(Cl)cc1Cl | -21.6% |
| CN1C2C=C(N(C(=O)c3ccc(Cl)cc3)c3ccccc3)CC1CC2 (stereo not given) | -2.33% |
